Experimental data published in the supplement of paper PMC8387472.

Assays:
Details in all cases: mESC; 2uM; 72 h treatment, harvest day 5
[1] = compound: O=c1cc(N2CCOCC2)oc2c(-c3ccc4c(c3)OCCO4)csc12; assay: fraction of edited reads among all mapped reads; higher = more Cas9 editing
Mercaptopurine (6-MP) = compound: S=c1[nH]cnc2nc[nH]c12 [Mercaptopurine (6-MP)]; assay: as above
[2] = compound: S=c1nc[nH]c2nc[nH]c12 [6-Mercaptopurine (6-MP) Monohydrate]; assay: as above
[3] = compound: CC(=O)O/N=C1\C(=O)N(Cc2cc(Cl)ccc2Cl)c2ccc(Cl)cc21; assay: fraction of microhomology deletions among edited reads; higher = more MH deletions
[4] = compound: CC(C)(C#N)c1ccc(N2C(=O)OCc3cnc4ccc(-c5cnc6ccccc6c5)cc4c32)cc1; assay: as above
[5] = compound: CCCCOc1c(C(=O)c2c(F)cc(C)cc2F)c[nH]c2nncc1-2; assay: as above
[6] = compound: CCN1CCN(CC(=O)Nc2ccc(-c3cccc4c(=O)cc(N5CCOCC5)oc34)c3sc4ccccc4c23)CC1; assay: as above
[7] = compound: CCc1c2c(nc3ccc(OC(=O)N4CCC(N5CCCCC5)CC4)cc13)-c1cc3c(c(=O)n1C2)COC(=O)[C@]3(O)CC [Irinotecan HCl Trihydrate]; assay: as above
[8] = compound: CCn1c(=O)c(-c2ccc(Cl)cc2Cl)cc2cnc(Nc3ccc(N4CCNCC4)c(F)c3)nc21; assay: as above
[9] = compound: CNc1ccc([N+](=O)[O-])c(Nc2ccc3[nH]ncc3c2)n1; assay: as above

Target	fraction of edited reads among all mapped reads [1]	fraction of edited reads among all mapped reads (Mercaptopurine (6-MP))	fraction of edited reads among all mapped reads [2]	fraction of microhomology deletions among edited reads [3]	fraction of microhomology deletions among edited reads [4]	fraction of microhomology deletions among edited reads [5]	fraction of microhomology deletions among edited reads [6]	fraction of microhomology deletions among edited reads [7]	fraction of microhomology deletions among edited reads [8]	fraction of microhomology deletions among edited reads [9]
18.0 (DMSO control at this site: 1-bp insertion 0.114, MH deletion 0.789, edited 0.094) GCGCAAGTGCATAAGTTTTTCTTAAGGCGTGCCTTTAAGGCGTGCCTTTGTCGGTCCTGGA	0.0717	0.112	0.0789	0.794	0.798	0.787	0.866	0.789	0.794	0.793
47.0 (DMSO control at this site: 1-bp insertion 0.095, MH deletion 0.585, edited 0.118) GAGTGGTCCCGAGCCAGGAACTGTGTGTGTTGCAGGGGGGCAGTAACTCCCCAACTCCCTC	0.0673	0.143	0.101	0.564	0.539	0.518	0.62	0.473	0.597	0.542
2.0 (DMSO control at this site: 1-bp insertion 0.364, MH deletion 0.356, edited 0.125) GGTGCCCCCGAGACCTACGCGAACCGAAATCGATGTCCGGTGCGCAAGCAGGGCTGGCGTC	0.0694	0.166	0.112	0.422	0.343	0.375	0.513	0.414	0.384	0.345
4.0 (DMSO control at this site: 1-bp insertion 0.146, MH deletion 0.523, edited 0.125) ACGCCTTAGTGCACGAGTGACGGGATAATGTGGTCTCAGGTAATTGATAGGCTTCCAACTT	0.0874	0.174	0.122	0.582	0.526	0.507	0.635	0.564	0.591	0.527
42.0 (DMSO control at this site: 1-bp insertion 0.145, MH deletion 0.655, edited 0.132) GGGCTAAACCTATGAGCACAGTAGAACTAAGGGTGGGTGGTGTAGCTAAAGAACTTGACCA	0.0994	0.171	0.109	0.699	0.678	0.696	0.734	0.672	0.706	0.633
46.0 TTAAGAGCAATGTTCACGCAACTTGAAATTATATCTGTGGTCTTCAAATTGTCTTTTGTCA	–	–	0.0652	–	0.597	0.422	–	–	–	0.376
23.0 AGAACAAAGCGCTCATATAACGATATGGGGGGTTATGGGGGGTTGAATTGCTTCAGCACGA	–	–	–	–	–	–	–	–	–	0.88
35.0 (DMSO control at this site: 1-bp insertion 0.01, MH deletion 0.72, edited 0.098) CCACTTTTAGAGAGGGTGAAAATCATCAGTTATCATCAGGGCAACAAATTGCTTTCTCCTA	0.0645	0.127	0.0862	0.754	0.761	0.781	0.788	0.732	0.729	0.732
16.0 (DMSO control at this site: 1-bp insertion 0.172, MH deletion 0.29, edited 0.05) CGGACTGCACACATGGGTAGGATCGTGCACGCGAGGTAGGATCGTGCACGCGAAGTTATTC	0.0306	0.0811	0.0574	0.319	0.293	0.294	0.34	0.252	0.308	0.252
44.0 (DMSO control at this site: 1-bp insertion 0.181, MH deletion 0.512, edited 0.123) ACACATACCTTCTTCGAGGCAGCCAGCATGATGAGACAGGTCTCCCACAAACACATCGTGT	0.091	0.173	0.13	0.553	0.526	0.528	0.637	0.469	0.547	0.506
32.0 (DMSO control at this site: 1-bp insertion 0.03, MH deletion 0.85, edited 0.898) AGAAGTCCAGGATCAGGGGGACTGGGGTCGGGAGGGTGGGGCAGGAAGGAAGCCAGAATCA	0.84	0.906	0.874	0.93	0.904	0.914	0.912	0.901	0.905	0.895
3.0 (DMSO control at this site: 1-bp insertion 0.109, MH deletion 0.149, edited 0.09) TGCTAGCGCCCCCACAAAGCGGACCAGCCAGCACTATAGGGAATAAGGCCAACTTGCACCC	0.0464	0.123	0.0926	0.225	0.161	0.199	0.266	0.222	0.226	0.188
28.0 (DMSO control at this site: 1-bp insertion 0.035, MH deletion 0.77, edited 0.142) TGGTTCTTCCTTTGTAGAGAGTGTTCATCTGGGAATCTGGGACTTGGATGAGACAATCATT	0.0926	0.18	0.117	0.789	0.793	0.767	0.818	0.763	0.774	0.774
21.0 CGATTGAGAGTCAAACGGGCCAGAAAACTCCGGGAACGGGCCAGAAAACTCCGGGGCATGG	0.0627	0.169	0.117	0.191	0.163	0.144	0.276	0.188	–	0.197
15.0 GCGCCTCCAATGACCCAGTGGGATCCTACTCCATAATGGGATCCTGGGGATTCCTCGCTCC	–	–	0.132	0.354	0.378	–	–	–	–	–
30.0 (DMSO control at this site: 1-bp insertion 0.074, MH deletion 0.67, edited 0.142) GAGCTGGCATGAGTATTTGTGCCACATGGCTCCCACATGGCTCCACATGCAAGTTTGAAAC	0.0819	0.165	0.115	0.699	0.725	0.723	0.761	0.727	0.708	0.699
26.0 (DMSO control at this site: 1-bp insertion 0.518, MH deletion 0.262, edited 0.026) AGGGCGCGCCCCACGCACTCTGCGGCAAGTCCCTCTGCGGCAAGTCCTCGGCCCGGAAGAC	0.0106	0.04	0.0282	0.289	0.324	0.27	0.54	0.29	0.331	0.256
41.0 (DMSO control at this site: 1-bp insertion 0.022, MH deletion 0.754, edited 0.115) AAAGAGACAGCAGGTATGAATCCATCTTCCTGACCCTTGGGACCAGCCGGGGCAGTGAAGC	0.0713	0.161	0.116	0.745	0.754	0.717	0.792	0.729	0.738	0.742
20.0 (DMSO control at this site: 1-bp insertion 0.349, MH deletion 0.138, edited 0.084) TACAGGTGTAGACTGGTTACGTGGCTGCGGAATTGACTGGTTACGTGGCTGCGGAATTTTG	0.0465	0.111	0.082	0.235	0.239	0.174	0.285	0.222	0.12	0.136
29.0 (DMSO control at this site: 1-bp insertion 0.084, MH deletion 0.745, edited 0.133) TTGATGAACTTCCTCTTCTTCTCATGTCTCCGGTCTCCGGTAGGCCACGTGCATGGCCACT	0.0905	0.171	0.127	0.727	0.728	0.734	0.773	0.719	0.757	0.738
